# Test results taken from the supplement of paper PMC10849652.
# Of roughly 8,800 targets only a part is listed; those with a hit were picked by preference. About 0.5% of all pairs of compound and target were hits. A number with no mark means an inactive call.
# Columns and labels:
# Assay in all cases: log2 fold change, soluble protein after heating vs DMSO (PISA); higher = thermal stabilisation; K562 lysate, 10 uM; active = over 0.2 and 3.5 SD of the protein, either way, in both replicates (recomputed)
# [1] = compound: C=CC(=O)N1CCC[C@@H](n2nc(-c3ccc(Oc4ccccc4)cc3)c3c(N)ncnc32)C1 [ibrutinib]
# In short: (§1)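 Following dounce homogenisation of K562 pellets in PBS pH 7.4 with 1 mM MgCl2, crude extract at 1 mg/mL protein was incubated for 30 min with 10 μM compound. Aliquots were then heated for 3 min over 48°C-58°C and pooled, NP-40 was added to 0.5% at 4°C, and soluble protein was recovered as the supernatant at 21,000xg for 90 min. Channel-sum-equalised TMTpro 16plex LC-MS/MS quantified this protein. Each value, from duplicates, is a log-two fold change in thermal stability relative to solvent controls.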
# [2] = compound: CC(=O)c1cnc2ccc(-c3cc(Cl)c(O)c(Cl)c3)nc2c1N[C@H]1CC[C@H](CN(C)C)CC1
# In short: as §1
# [3] = compound: CC(C)(C)Cn1c(N)nc2ccc(-c3[nH]c(C(C)(C)C)nc3-c3ccc(F)cc3)nc21 [ralimetinib]
# In short: as §1
# [4] = compound: CC(C)(O)CC(=O)NCCn1ccc2ncnc(Nc3ccc(Oc4cccc(C(F)(F)F)c4)c(Cl)c3)c21
# In short: as §1
# [5] = compound: CC(C)C1=C2N=C(C=C(N2N=C1)NCC3=CC=CC=C3)NCCCCCCN
# In short: as §1
# [6] = compound: CC1=C(C(CC(=O)N1)C2=CC=C(C=C2)C(F)(F)F)C(=O)NC3=C(C=C4C(=C3)C=NN4)F
# In short: as §1
# [7] = compound: CC1=C(C2=C(C=C1)C(=O)C3=CC=CC=C3N2CCCN)C
# In short: as §1
# [8] = compound: CC1=C(C=C(C=C1)NC(=O)C2=CC(=CC=C2)C(C)(C)C#N)NC3=CC4=C(C=C3)N=CN(C4=O)C
# In short: as §1
# [9] = compound: CC1=C(C=C(C=C1)NC(=O)C2=CC(=CC=C2)N(C)C)NC(=O)C3=CC=C(C=C3)O
# In short: as §1
# [10] = compound: CC1=CC=C(C=C1)SC2=C3C=C(SC3=CN=C2)C(=O)N
# In short: as §1
# [11] = compound: CCCS(=O)(=O)Nc1ccc(F)c(C(=O)c2c[nH]c3ncc(-c4ccc(Cl)cc4)cc23)c1F [vemurafenib]
# In short: as §1
# [12] = compound: CCCS(=O)(=O)Nc1ccc(F)c(C(=O)c2c[nH]c3ncc(Cl)cc23)c1F
# In short: as §1
# [13] = compound: CCN(CCCOc1ccc2c(Nc3cc(CC(=O)Nc4cccc(F)c4)[nH]n3)ncnc2c1)CCOP(=O)(O)O [barasertib]
# In short: as §1
# [14] = compound: CC[C@@H]1C(=O)N(C)c2cnc(Nc3ccc(C(=O)NC4CCN(C)CC4)cc3OC)nc2N1C1CCCC1
# In short: as §1
# [15] = compound: CC[C@@H]1C(=O)N(C)c2cnc(Nc3ccc(C(=O)N[C@H]4CC[C@H](N5CCN(CC6CC6)CC5)CC4)cc3OC)nc2N1C(C)C [volasertib]
# In short: as §1
# [16] = compound: CCn1c(C(=O)N(C2CC2)C2CC2)cc2c3c(ncn3C)c(Nc3cc(C)n(C)n3)nc21
# In short: as §1
# [17] = compound: CCn1cc(-c2ccnc3[nH]c(-c4cccc(CN(C)C)c4)cc23)c(-c2ccc(NC(=O)N(C)C)cc2)n1
# In short: as §1
# [18] = compound: CN1CCC(CNc2ccc3ncc(-c4cccc(OC(F)(F)F)c4)n3n2)CC1
# In short: as §1
# [19] = compound: CN1CCN(CCOc2cc(OC3CCOCC3)c3c(Nc4c(Cl)ccc5c4OCO5)ncnc3c2)CC1 [saracatinib]
# In short: as §1
# [20] = compound: CN1CCN(c2nc(C3=C(c4c[nH]c5ccccc45)C(=O)NC3=O)c3ccccc3n2)CC1 [sotrastaurin]
# In short: as §1
# Sequence of UniProt P51532 (P51532 whole entry, looked up): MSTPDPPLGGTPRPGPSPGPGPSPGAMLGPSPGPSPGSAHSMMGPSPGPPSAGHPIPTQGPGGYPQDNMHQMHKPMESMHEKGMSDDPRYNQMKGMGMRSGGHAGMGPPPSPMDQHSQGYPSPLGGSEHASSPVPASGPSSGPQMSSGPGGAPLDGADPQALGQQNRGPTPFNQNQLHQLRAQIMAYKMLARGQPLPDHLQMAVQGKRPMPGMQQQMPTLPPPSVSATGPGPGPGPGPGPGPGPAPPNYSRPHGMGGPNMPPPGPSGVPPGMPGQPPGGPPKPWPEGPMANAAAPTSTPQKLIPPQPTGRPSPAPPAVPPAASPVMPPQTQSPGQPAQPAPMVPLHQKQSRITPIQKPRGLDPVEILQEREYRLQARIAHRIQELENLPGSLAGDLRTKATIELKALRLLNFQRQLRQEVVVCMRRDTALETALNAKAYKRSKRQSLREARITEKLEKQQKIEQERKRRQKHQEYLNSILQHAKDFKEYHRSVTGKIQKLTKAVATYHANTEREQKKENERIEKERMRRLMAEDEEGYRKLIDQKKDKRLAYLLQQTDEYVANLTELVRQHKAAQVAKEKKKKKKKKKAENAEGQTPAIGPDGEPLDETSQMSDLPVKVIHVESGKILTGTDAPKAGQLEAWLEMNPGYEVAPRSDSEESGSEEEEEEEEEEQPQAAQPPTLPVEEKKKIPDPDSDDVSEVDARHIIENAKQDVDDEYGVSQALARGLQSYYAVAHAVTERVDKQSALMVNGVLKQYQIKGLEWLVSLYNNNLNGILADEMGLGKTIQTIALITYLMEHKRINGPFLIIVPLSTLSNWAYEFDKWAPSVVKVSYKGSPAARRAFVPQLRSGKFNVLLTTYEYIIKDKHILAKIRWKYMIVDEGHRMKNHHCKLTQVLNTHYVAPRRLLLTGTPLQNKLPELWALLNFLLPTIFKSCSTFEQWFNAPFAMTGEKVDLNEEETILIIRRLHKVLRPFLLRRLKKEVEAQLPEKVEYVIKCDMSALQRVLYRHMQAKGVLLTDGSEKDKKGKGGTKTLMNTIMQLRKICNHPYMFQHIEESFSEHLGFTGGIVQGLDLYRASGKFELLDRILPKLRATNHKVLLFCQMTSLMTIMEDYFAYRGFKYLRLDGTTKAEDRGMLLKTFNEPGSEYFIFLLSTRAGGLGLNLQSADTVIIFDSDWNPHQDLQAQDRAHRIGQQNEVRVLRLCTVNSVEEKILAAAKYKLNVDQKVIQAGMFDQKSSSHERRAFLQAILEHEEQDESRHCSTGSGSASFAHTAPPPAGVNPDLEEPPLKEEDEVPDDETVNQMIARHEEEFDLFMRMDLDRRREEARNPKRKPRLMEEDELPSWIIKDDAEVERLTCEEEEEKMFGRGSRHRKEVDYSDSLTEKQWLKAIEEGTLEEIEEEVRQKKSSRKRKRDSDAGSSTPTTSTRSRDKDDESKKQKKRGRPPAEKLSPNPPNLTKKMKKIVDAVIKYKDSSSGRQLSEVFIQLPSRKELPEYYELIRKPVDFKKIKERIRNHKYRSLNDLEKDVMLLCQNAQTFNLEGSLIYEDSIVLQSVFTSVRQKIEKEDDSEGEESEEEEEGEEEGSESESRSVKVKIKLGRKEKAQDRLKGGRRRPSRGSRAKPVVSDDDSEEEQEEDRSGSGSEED
# Sequence of UniProt O14975 (O14975 whole entry, looked up): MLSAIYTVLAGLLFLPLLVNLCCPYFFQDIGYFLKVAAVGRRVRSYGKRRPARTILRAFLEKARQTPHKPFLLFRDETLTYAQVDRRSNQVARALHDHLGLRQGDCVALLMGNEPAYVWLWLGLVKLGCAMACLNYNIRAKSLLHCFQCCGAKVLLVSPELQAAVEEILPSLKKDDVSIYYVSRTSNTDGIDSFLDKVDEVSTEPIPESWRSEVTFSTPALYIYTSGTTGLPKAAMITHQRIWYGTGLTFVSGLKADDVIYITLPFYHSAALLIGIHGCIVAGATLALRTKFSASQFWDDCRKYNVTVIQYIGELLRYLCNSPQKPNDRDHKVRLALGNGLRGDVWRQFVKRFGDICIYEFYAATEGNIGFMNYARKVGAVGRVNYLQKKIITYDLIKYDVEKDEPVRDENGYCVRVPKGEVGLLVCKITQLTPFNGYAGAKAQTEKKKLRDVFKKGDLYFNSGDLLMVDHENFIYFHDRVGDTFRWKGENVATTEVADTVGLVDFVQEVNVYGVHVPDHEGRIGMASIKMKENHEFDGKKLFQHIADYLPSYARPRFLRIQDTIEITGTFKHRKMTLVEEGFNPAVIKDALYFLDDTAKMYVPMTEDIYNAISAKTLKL
# Sequence of UniProt P62318 (P62318 whole entry, looked up): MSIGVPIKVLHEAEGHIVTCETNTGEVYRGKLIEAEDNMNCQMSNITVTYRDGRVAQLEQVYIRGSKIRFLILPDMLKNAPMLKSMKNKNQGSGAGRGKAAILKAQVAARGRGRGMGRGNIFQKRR
# Sequence of UniProt O43808 (O43808 whole entry, looked up): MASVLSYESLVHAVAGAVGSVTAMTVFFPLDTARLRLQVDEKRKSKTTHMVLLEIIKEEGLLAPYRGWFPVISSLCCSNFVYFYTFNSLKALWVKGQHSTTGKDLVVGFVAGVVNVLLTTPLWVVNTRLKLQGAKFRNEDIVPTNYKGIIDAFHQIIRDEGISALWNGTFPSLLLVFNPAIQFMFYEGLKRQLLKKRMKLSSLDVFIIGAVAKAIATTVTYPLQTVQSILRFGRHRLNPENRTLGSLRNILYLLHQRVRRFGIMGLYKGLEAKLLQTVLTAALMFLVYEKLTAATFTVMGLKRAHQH
# Sequence of UniProt Q16563 (Q16563 whole entry, looked up): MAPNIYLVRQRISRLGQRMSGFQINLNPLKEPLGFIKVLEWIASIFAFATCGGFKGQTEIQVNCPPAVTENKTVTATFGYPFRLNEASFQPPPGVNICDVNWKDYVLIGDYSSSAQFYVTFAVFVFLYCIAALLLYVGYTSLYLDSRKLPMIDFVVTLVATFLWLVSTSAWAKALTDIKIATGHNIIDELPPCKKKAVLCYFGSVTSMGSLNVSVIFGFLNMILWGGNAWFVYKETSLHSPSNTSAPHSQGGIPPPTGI
# Sequence of UniProt Q9C0B7 (Q9C0B7 whole entry, looked up): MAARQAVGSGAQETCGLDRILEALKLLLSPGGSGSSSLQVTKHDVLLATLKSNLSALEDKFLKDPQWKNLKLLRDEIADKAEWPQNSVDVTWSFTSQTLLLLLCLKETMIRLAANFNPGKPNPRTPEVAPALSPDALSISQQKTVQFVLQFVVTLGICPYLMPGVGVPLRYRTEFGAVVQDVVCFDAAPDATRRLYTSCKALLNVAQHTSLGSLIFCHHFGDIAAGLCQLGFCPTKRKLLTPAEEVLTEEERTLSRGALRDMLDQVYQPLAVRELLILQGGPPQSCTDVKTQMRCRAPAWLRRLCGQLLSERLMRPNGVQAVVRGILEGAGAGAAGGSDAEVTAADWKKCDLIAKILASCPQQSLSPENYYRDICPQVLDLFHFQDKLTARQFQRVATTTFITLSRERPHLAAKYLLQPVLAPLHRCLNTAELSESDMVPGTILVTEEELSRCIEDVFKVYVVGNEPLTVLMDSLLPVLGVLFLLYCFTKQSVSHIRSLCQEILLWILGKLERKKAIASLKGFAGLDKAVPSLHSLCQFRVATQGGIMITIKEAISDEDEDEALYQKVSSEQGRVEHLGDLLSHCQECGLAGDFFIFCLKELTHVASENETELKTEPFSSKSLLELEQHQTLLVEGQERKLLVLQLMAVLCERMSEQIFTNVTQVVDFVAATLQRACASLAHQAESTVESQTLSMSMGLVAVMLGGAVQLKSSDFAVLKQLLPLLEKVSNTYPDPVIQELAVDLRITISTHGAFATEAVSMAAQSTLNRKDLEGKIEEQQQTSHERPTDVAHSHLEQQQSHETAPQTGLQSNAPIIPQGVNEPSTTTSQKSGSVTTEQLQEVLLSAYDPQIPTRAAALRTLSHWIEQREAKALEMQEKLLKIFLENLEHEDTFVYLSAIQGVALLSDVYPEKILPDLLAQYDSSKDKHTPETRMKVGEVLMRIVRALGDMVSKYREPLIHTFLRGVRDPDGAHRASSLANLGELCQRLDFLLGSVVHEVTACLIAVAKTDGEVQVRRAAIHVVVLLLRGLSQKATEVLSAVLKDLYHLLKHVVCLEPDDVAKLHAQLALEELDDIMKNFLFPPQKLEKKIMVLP
Target,log2 fold change [1],log2 fold change [2],log2 fold change [3],log2 fold change [4],log2 fold change [5],log2 fold change [6],log2 fold change [7],log2 fold change [8],log2 fold change [9],log2 fold change [10],log2 fold change [11],log2 fold change [12],log2 fold change [13],log2 fold change [14],log2 fold change [15],log2 fold change [16],log2 fold change [17],log2 fold change [18],log2 fold change [19],log2 fold change [20]
STK24 (UniProt B4DR80),0.024,0.218 (active),0.005,0.024,0.001,-0.019,-0.019,-0.018,-0.019,-0.018,0.009,0.005,0,-0.03,-0.017,0.005,0.02,-0.007,0.005,0.046
SLC25A17 (UniProt O43808),-0.007,-0.043,0.047,-0.019,0.037,0.001,0.029,0.03,-0.01,0.044,-0.035,-0.031,0.02,0.066,0.04,-0.043,-0.119,0.103,0.041,0.015
SMARCA4 (UniProt P51532),0.021,-0.007,0.035,0.018,-0.009,-0.003,-0.032,-0.026,0.028,0.012,0.011,0.006,0.038,-0.058,-0.024,0.02,-0.044,-0.024,0.011,0.034
TANGO6 (UniProt Q9C0B7),-0.056,0.039,0.023,0.02,-0.067,-0.028,-0.017,-0.013,-0.02,-0.011,0.062,-0.113,0.036,0.023,0.042,-0.054,-0.187,0.121,-0.011,0.081
SYPL1 (UniProt Q16563),0.015,0.004,0.018,-0.058,0,-0.025,-0.018,0.007,0.006,-0.005,-0.006,-0.019,0.076,0.004,0.032,-0.011,-0.418 (active),0.194,0.01,0.023
SLC27A2 (UniProt O14975),0.243,-0.024,-0.013,0.245,0.11,-0.041,-0.035,0.069,-0.089,0.031,0.089,0.009,0.029,-0.033,-0.084,-0.063,-0.024,0.082,-0.021,0.159
"SNX6, A0A0A0MRI2",-0.034,0,-0.005,-0.03,-0.011,-0.032,-0.001,0.018,0.039,-0.004,0.005,0.025,0.006,-0.111,-0.05,0.026,0.21,-0.126,-0.002,-0.013
SNRPD3 (UniProt P62318),-0.033,0.035,0.067,-0.018,-0.05,0.017,0.019,-0.012,-0.004,-0.008,0.022,-0.012,-0.006,-0.049,-0.004,0.052,-0.254,0.135,0.046,0.024
